Reference: PubChem BioAssay (NCI)
This is part of a sample that, as a whole, favours compounds with a hit. Of some 83,000 tested, about 20% had one in any assay.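 Percent growth is the endpoint: 0 to 100 indicates growth inhibition (40 means 60% inhibition), 0 means no net growth, and negative values indicate cell death.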 Calls of active or inactive are those of the source. Rule for the calls: active = growth percent below 10; inactive = the rest.

What follows are compounds tested on BT-549 breast (assay: NCI-60 one-dose screen, 48 h (100 = growth as untreated, 0 = no growth, -100 = all killed)). Conditions: 10 µM unless noted.
For `CCOc1cccc(/C(N)=N/C(N)=N/c2nc3ccccc3s2)c1`, the growth was 102% (inactive). In the case of `Cc1ccc2c(n1)C(=O)C(Cl)=C(Nc1cc(C(F)(F)F)cc(C(F)(F)F)c1)C2=O`, the growth is reported as 115% (inactive). For `CC(C)(C)OC(=O)NCc1ccc(CNc2c([N+](=O)[O-])cnc3ccccc23)cc1`, the growth was 54.8% (inactive). With `C#CCOc1cccc(-c2nc(N)nc(Nc3ccccc3SSc3ccccc3Nc3nc(N)nc(-c4cccc(OCC#C)c4)n3)n2)c1` the growth was 58.8% (inactive). For `CN1CCN(c2ccc(Nc3nc(NCCNS(=O)(=O)c4ccccc4)c4sccc4n3)cc2)CC1`, the growth was 108% (inactive). `C=C(C=O)[C@@H]1CC[C@]2(C(=O)O)CC[C@]3(C)C(CC[C@@H]4[C@@](C)(CCC#N)[C@H](C(=C)C=O)CC[C@]43C)[C@@H]12` (some centres not stated) was tested, and the growth was 28.9% (inactive). For `O=C(CSc1nc2ccccc2c(=O)n1-c1ccccc1)N/N=C/c1ccc(Oc2ccc(Br)cc2)cc1`, the growth was 73.1% (inactive). `CC(C)C(/C=C/c1[nH]ncc1-c1cc(Cl)ccc1O)N1CCOCC1` (configuration not stated) was tested, and the growth was 90% (inactive). `N#Cc1c(-c2cccs2)cc(-c2cnccn2)nc1SCC(=O)N/N=C/c1ccc(Cl)cc1` was tested, and the growth was 107% (inactive). In the case of `CN1CCN(c2ccc(Nc3nc(NCCCNS(=O)(=O)c4ccc(Cl)cc4)c4sccc4n3)cc2)CC1`, the growth is reported as -70.2% (active). `O=C1[C@@H]2Cc3c([nH]c4ccccc34)[C@H](c3ccc(Br)cc3)N2C(=O)CN1C1CCN(Cc2c(Cl)cccc2Cl)CC1` was tested, and the growth was 110% (inactive). `COc1ccc(NC(=O)CCCCCCNC(=O)C(O)(O)C(F)(F)F)cc1` was tested, and the growth was 76.4% (inactive).
